# In PubChem BioAssay AID1851 (National Center for Advancing Translational Sciences (NCATS), 2009):
# Screen size: about 16,000 compounds; about 2,600 (16%) were called active. Not shown: some 20% with an inconclusive outcome. The list is a sample of the results. Values without a mark were called inactive. The call rests on the fitted dose curve; in most records, active means well fitted curve in the direction sought with a large enough effect; inconclusive means small, poorly fitted or top-dose-only effect, or effect the other way; inactive means no such curve, though single readings can be large or run the other way.
# Molecular target: Cytochrome P450 2D6 (Homo sapiens) (UniProt P10635)
# Sequence (P10635 whole entry, looked up): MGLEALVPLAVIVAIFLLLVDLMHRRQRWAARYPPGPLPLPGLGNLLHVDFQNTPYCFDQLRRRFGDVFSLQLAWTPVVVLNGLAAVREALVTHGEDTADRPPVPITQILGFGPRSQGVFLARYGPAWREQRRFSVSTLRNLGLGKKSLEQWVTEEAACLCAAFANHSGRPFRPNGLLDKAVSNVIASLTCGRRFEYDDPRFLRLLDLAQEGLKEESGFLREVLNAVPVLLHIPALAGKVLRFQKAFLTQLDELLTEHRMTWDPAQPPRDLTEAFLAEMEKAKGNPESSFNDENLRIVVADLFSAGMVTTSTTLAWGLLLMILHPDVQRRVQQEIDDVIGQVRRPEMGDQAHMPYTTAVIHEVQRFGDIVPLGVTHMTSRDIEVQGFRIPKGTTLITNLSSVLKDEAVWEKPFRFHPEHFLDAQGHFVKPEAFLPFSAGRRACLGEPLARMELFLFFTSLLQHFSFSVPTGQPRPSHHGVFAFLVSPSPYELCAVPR
# Experiment: Cytochrome panel assay with activity outcomes
# Details: recombinant CYP, pro-luciferin dealkylation, luminescence, p450-cyp2d6; series mostly up to 57.1 µM
# On the % scale 0 is the no-effect control and ±100 the full control effect.
SMILES,AC50,"activity, negative = inhibition"
COc1ccc2[nH]cc(CCNc3ncncc3-c3ccccc3CN(C)C)c2c1,10 µM (active),
O=C(/C=C/Nc1ccccc1)c1ccc(Oc2ncccn2)cc1,inactive,
O=c1c2c(nc3c(-c4ccccc4)c[nH]n13)CCC2,inactive,
CCOC(=O)c1cnn(-c2nc(-c3ccc(F)cc3)cs2)c1C(F)(F)F,inactive,
O=C(CSc1nc2ccccc2c(=O)n1CCCC(=O)N1CCCC1)NCc1ccco1,inactive,
O=C(O)/C=C\c1cnc[nH]1,inactive,
CC(C)CO/N=C1/C[C@@H](O)[C@@H](O)[C@@H]2[C@@H]3C(=O)N(Cc4ccc5c(c4)OCO5)C(=O)[C@H]3CC[C@H]12,,-12.3% [at 11.4 µM]
CC1Cc2ccccc2N1C(=O)CSc1nnnn1C(C)C (stereo not given),inactive,
O=C1CC[C@H](N2C(=O)c3ccccc3C2=O)C(=O)N1,inactive,
Nc1nc(Br)c2c(F)cccc2c1-c1ccc(F)cc1,inactive,
CCCCNC(=O)NS(=O)(=O)c1ccc(C(=O)OC(C)C)o1,inactive,
O=C(c1cccc(F)c1)N1CCC2(CCCN(c3ccc(-c4ccccc4)cc3)C2)CC1,inactive,
O=C(Nc1ccc(F)cc1)c1ccc(-n2ccnc2)nc1,0.178 µM (active),
OC[C@H]1O[C@H](n2cnc3c(NC4CCCC4)nc(Cl)nc32)[C@@H](O)[C@@H]1O,inactive,
CCOC(=O)c1c(NC(=O)CCCN2CCOCC2)sc2c1CC(C)(C)OC2,inactive,
CCc1nn(C)c(-c2n[nH]c(=S)n2N)c1Cl,inactive,
C/C(CC(=O)Nc1cc(C)ccn1)=N\NC(=O)COc1cccc(C)c1,inactive,
COc1ccccc1CNc1nc(-c2ccc(N(C)C)cc2)nc2ccccc12,10 µM (active),
Fc1ccc([C@H]2CCNC[C@H]2COc2ccc3c(c2)OCO3)cc1,inactive,
CCCCN(C)CCCNC(=O)CS(=O)Cc1nc(-c2ccc(OC)c(OC)c2)oc1C (stereo not given),11.2 µM (active),
CN(C)c1ccc(-c2nc(NCCc3cnc[nH]3)c3ccccc3n2)cc1,7.94 µM (active),
Oc1ccc(-c2nc(-c3ccc(F)cc3)c(-c3ccncc3)[nH]2)cc1,5.01 µM (active),
CC1=C(C(=O)N2CCCCCC2)C2(CCC(C)CC2)OC1=O (stereo not given),inactive,
CSc1ccc2c(c1)N(CCCN(C)C)c1ccccc1S2,0.501 µM (active),
COC(=O)N1CCC[C@@]2(CCN(C(=O)Nc3cccc(C#N)c3)C2)C1,inactive,
CCOC(=O)c1c2c(n3ccccc13)C(=O)c1ccccc1C2=O,,5.34% [at 11.4 µM]
CC(=O)O[C@H]1C2=CO[C@H](C)[C@H]3[C@H]4C5=C([C@H](O)[C@H]6O[C@@H]6C5=O)[C@H](O[C@H]4C)[C@@]23C(=O)[C@H]2O[C@@H]21,,17.5% [at 11.4 µM]

SMILES,AC50,"activity, negative = inhibition"
OC[C@@H](O)CNc1ncnc2ccccc12,,3.48% [at 11.4 µM]
O=C(CSc1ccccc1)Nc1ccc(N2CCN(c3ccccc3)CC2)c(F)c1,inactive,
CCC(=O)OCc1c(C(F)(F)F)nn(C)c1Sc1ccc(F)cc1,inactive,
COc1ccc(OC)c(NC(=O)C(CC(=O)O)NCc2ccco2)c1 (stereo not given),inactive,
C[C@@H](Cc1ccccc1)Nc1ncnc2c1ncn2[C@@H]1O[C@@H](CO)[C@H](O)[C@@H]1O,inactive,
O=c1c(Cl)c(N2CCN(S(=O)(=O)c3ccc(F)cc3)CC2)cnn1-c1cccc(Cl)c1,inactive,
CN1c2ccccc2C(O)=C(C(=O)Nc2ccccc2)S1(=O)=O,inactive,
O=C(Nc1cccc(F)c1)/C(=C\c1ccco1)NC(=O)c1cccs1,inactive,
Cc1ccc(S(=O)(=O)c2nc(S(=O)(=O)c3ccc(C)cc3)c(NCc3ccco3)s2)cc1,inactive,
CC(=O)NCCNc1ccnc(-c2ccccc2C)n1,inactive,
O=C(Nn1cc(C(=O)N2CCN(c3ccccc3F)CC2)c2ccccc2c1=O)c1cnccn1,inactive,
O=C(Nc1ccccn1)c1ccco1,inactive,
CN(C)c1ccnc(-c2ccccc2C(F)(F)F)n1,inactive,
COc1cccc(-c2nc(N(C)Cc3ccco3)c3ccccc3n2)c1,5.01 µM (active),
C/C(=C(/CCO)SSC[C@@H]1CCCO1)N(C=O)Cc1cnc(C)nc1N,inactive,
COc1ccc(O[C@H]2C=C[C@@H](c3ccccc3)O[C@H]2CO/N=C(/C)CCC(=O)OC[C@@H]2O[C@H](C#Cc3ccccc3)C=C[C@@H]2Oc2ccc(C)cc2)cc1,,11.9% [at 11.4 µM]
O=C(O)c1ccccc1OP(=O)(O)O,inactive,
CON1C(=O)C(=O)N(OC)C(C)(C)C1C (stereo not given),inactive,
COc1ccccc1C(c1nnnn1C(C)(C)C)N1CCCc2ccccc21 (stereo not given),inactive,
O=C(OC1CCN(c2ncc(C(F)(F)F)cc2Cl)CC1)c1cccc(C(F)(F)F)c1,inactive,
Cn1c(=O)c(-c2ccc(Cl)cc2)nc2cnc(N3CCOCC3)nc21,inactive,
COc1ccc(/C=N/NC(=O)c2ccccc2)cc1CN1CCN(c2ccc(F)cc2)CC1,25.1 µM (active),
COc1ccc2[nH]c3c(NCCCN4CCCC4=O)ncnc3c2c1,inactive,
O=c1ccc2cc(O)c(O)cc2o1,,-4.53% [at 25.6 µM]
N[C@@H](Cc1[nH]nc2ccccc12)C(=O)O,,3.39% [at 11.4 µM]
CN(C)c1ncc2nc(-c3cccs3)c(=O)n(CCc3ccccc3)c2n1,inactive,
COc1ccc(NC(=O)CN2CCN(CC(=O)Nc3ccccc3Cl)CC2)cc1,inactive,

SMILES,AC50,"activity, negative = inhibition"
O=[N+]([O-])c1cccc2cn[nH]c12,inactive,
COc1ccc(CCn2c3c(c(=O)[nH]c2=O)C(NC(=O)c2cccs2)(C(F)(F)F)C(=O)N3)cc1OC (stereo not given),inactive,
COc1ccccc1CN(Cc1cc2cc3c(cc2[nH]c1=O)OCCO3)Cc1nnnn1Cc1ccco1,14.1 µM (active),
CN(C1CCCCC1)S(=O)(=O)c1ccc(NC(=S)NC(=O)c2cccs2)cc1,inactive,
COc1ccc(C(=O)NNC(=S)NC(=O)c2ccco2)cc1,inactive,
CCOc1ccc(/C(O)=C2\C(=O)C(=O)N(CCOCCO)C2c2ccccc2OC)cc1 (stereo not given),inactive,
Cc1ccccc1NC(=O)c1ccc(N/N=C/c2ccccc2O)c([N+](=O)[O-])c1,inactive,
CCOC(=O)c1sc2nc3c(cc2c1N)COC(C(C)C)C3 (stereo not given),inactive,
Cc1cccc(OCCCCCn2ccnc2)c1,0.1 µM (active),
CCOC(=O)c1ccccc1NC(=O)CSc1cccc[n+]1[O-],inactive,
CCCC1CCC(c2ccc(C(N)=O)cc2)CC1 (stereo not given),inactive,
O=C(NCc1ccco1)c1cc(C(=O)C2CC2)c[nH]1,inactive,
COCC(=O)N1CCC2(CC1)CN(Cc1cc(C(F)(F)F)cc(C(F)(F)F)c1)C2,inactive,
Cn1c(=O)[nH]c(=O)c2c1nc(CN1CCOCC1)n2Cc1ccccc1,inactive,
CCc1ccc(C(=O)COC(=O)C(Cc2ccccc2)NC(=O)C2CCC(C)CC2)cc1 (stereo not given),inactive,
Cc1cccc(C(=O)NN(C)c2nc(-c3ccccc3)nnc2C(F)(F)F)c1,inactive,
COc1cc(OC)c(C2C(C(=O)O)c3ccccc3C(=O)N2C)cc1OC (stereo not given),inactive,
CC(C)(C)Cn1nc(-c2ccc(Cl)cc2)c2c(N)ncnc21,inactive,
N[C@](CC1c2ccccc2Oc2ccccc21)(C(=O)O)[C@@H]1C[C@@H]1C(=O)O,inactive,
COCCn1c(=O)c(-c2cccs2)nc2cnc(N(C)C)nc21,inactive,
COCCNc1nc(SCc2ccccc2)nc2sc3c(c12)CCC3,inactive,
CCn1c(C)nc2c1C(=O)c1ccccc1C2=O,inactive,
Cc1oc(-c2ccccc2)cc1C(=O)Nc1ccc(N(C)C)cc1,7.94 µM (active),
CC1=NN(c2ccccc2)C(=O)/C1=C\c1c(C)[nH]n(-c2ccccc2)c1=O,inactive,
Cc1cc2c(ncn2Cc2ccccc2)c([N+](=O)[O-])c1C,inactive,
Nc1cc(=O)[nH]c(N)n1,inactive,
N#C[C@H](Cc1ccc(O)cc1)c1ccc(O)cc1,inactive,

SMILES,AC50,"activity, negative = inhibition"
COc1cccc(Cn2c(=O)c(-c3cccs3)nc3cnc(N4CCN(C)CC4)nc32)c1,inactive,
Cc1ccc2oc(-c3cccc(NC(=S)NC(=O)/C=C/c4ccco4)c3)nc2c1,inactive,
COc1ccccc1CNc1nc(-c2cccc(C#N)c2)nc2ccccc12,10 µM (active),
COc1cc(NC(=S)Nc2ccc(S(=O)(=O)N3CCOCC3)cc2)cc(OC)c1OC,inactive,
O=S(=O)(C=C(c1ccccc1)c1ccccc1)c1ccccc1,inactive,
CCOc1ccc(N2C(=O)/C(=C/c3cccs3)N(CC(=O)OC)C2=S)cc1,inactive,
Cc1[nH]c2ccccc2c1CCNC(=O)c1ccc2c(c1[N+](=O)[O-])C(=O)c1ccccc1C2=O,1.12 µM (active),
COc1c(O)ccc2c1CN1CCc3cc4c(cc3[C@@H]1C2)OCO4,0.158 µM (active),
c1ccc(-c2nccc(-c3ccc(-n4cnc5ccccc54)cc3)n2)nc1,inactive,
O=C(O)C1C2CCC(C2)C1C(=O)NCc1ccco1 (stereo not given),inactive,
COC(=O)c1ccc(Oc2cc(C)nc(-n3nc(C)cc3C)n2)cc1,inactive,
CCS(=O)(=O)Nc1ccc(C2=NN(C(=O)c3ccco3)C(c3ccc(C)cc3)C2)cc1 (stereo not given),inactive,
CC1(C)O[C@H]2[C@@H](c3[nH]nc4c(=O)[nH]c(=O)[nH]c34)OC[C@H]2O1,,17% [at 11.4 µM]
N=C(N)SCCN,inactive,
COc1ccc(-n2c(=O)c(C)nc3cnc(Nc4ccccc4)nc32)cc1,inactive,
CC(C)c1ccc(N2C(=O)CC(Sc3nc4ccccc4o3)C2=O)cc1 (stereo not given),inactive,
NCCSSCCN,inactive,
CN(C)c1ncc2nc(CCc3ccccc3)c(=O)n(CCC#N)c2n1,2.51 µM (active),
CCOC(=O)CC1C(=O)NCCN1S(=O)(=O)c1ccc(Cl)c(Cl)c1 (stereo not given),inactive,
CC(C)=C1C(=O)NN(c2ccc(F)c(Cl)c2)C1=O,inactive,
COc1ccc(C(=O)Oc2cc(/C=N/NS(=O)(=O)c3ccc(C)cc3)ccc2OC)cc1,inactive,
Cc1ccc(NC(=O)c2cc(N3C(=O)C4CC=CCC4C3=O)ccc2N2CCOCC2)cc1Cl (stereo not given),inactive,
COc1ccc(NC(=O)N2CCC3(CC2)CCN(C(=O)c2csnn2)CC3)cc1,inactive,
FC(F)(F)c1ccccc1-c1cncnc1NCc1cccs1,15.8 µM (active),
